# About 3,300 (8.5%) of roughly 39,000 compounds were called active. This excerpt belongs to a sample that is enriched for actives.
# Test system: HepG2
# Experiment: cytotoxicity call (relative viability < 0.9)
# Conditions: 10 µM
row,SMILES,cytotoxicity call
1,C[C@H](CO)N1C[C@H](C)[C@H](CN(C)Cc2ccc(-c3ccccc3)cc2)Oc2c(NC(=O)Nc3ccc(F)cc3)cccc2C1=O,inactive
2,C[C@@H]1CN([C@@H](C)CO)C(=O)c2cc(NC(=O)Nc3ccc(C(F)(F)F)cc3)ccc2O[C@@H]1CN(C)Cc1ccc(Oc2ccccc2)cc1,active
3,C[C@@H]1CN([C@H](C)CO)C(=O)c2cc(-c3cccnc3)cnc2O[C@@H]1CN(C)C(=O)Nc1ccc2c(c1)OCO2,inactive
4,Cc1cccc(OC[C@H](O)Cn2c(N3CCN(C)CC3)nc3c2c(=O)n(C)c(=O)n3C)c1,inactive
5,COc1ccc(NC(=O)Nc2ccc3c(c2)C(=O)N([C@H](C)CO)C[C@@H](C)[C@H](CN(C)C(=O)Cc2ccccc2)OCCCC[C@H](C)O3)cc1,inactive
6,CCS(=O)(=O)NCC[C@H]1CC[C@H](NS(=O)(=O)c2ccccc2C)[C@@H](CO)O1,inactive
7,CN1CCC(=C2c3ccccc3Sc3ccccc32)CC1.O=C(O)C=CC(=O)O,active
8,C[C@@H]1CN([C@@H](C)CO)C(=O)c2cccc(NS(=O)(=O)c3ccccc3)c2O[C@H]1CN(C)Cc1ccc(-c2ccccc2)cc1,inactive
9,C[C@@H]1CN([C@@H](C)CO)C(=O)c2cc(C#CC3CCCC3)cnc2O[C@H]1CN(C)S(=O)(=O)c1cccc(F)c1,active
10,C[C@H]1CN([C@@H](C)CO)C(=O)c2cccc(NS(C)(=O)=O)c2O[C@@H]1CN(C)Cc1ccc(C(=O)O)cc1,inactive
11,C[C@H](CO)N1C[C@H](C)[C@H](CN(C)Cc2ccc(C(F)(F)F)cc2)Oc2ccc(NC(=O)Nc3ccc(F)cc3)cc2CC1=O,active
12,COc1ccc(NC(=O)N(C)C[C@H]2OCCCC[C@@H](C)Oc3ccc(NS(=O)(=O)c4c(C)noc4C)cc3C(=O)N([C@H](C)CO)C[C@@H]2C)cc1,inactive
13,C[C@H]1CN([C@@H](C)CO)C(=O)Cc2cc(NS(C)(=O)=O)ccc2O[C@@H]1CN(C)Cc1ccc(C(F)(F)F)cc1,inactive
14,CC(C)C#Cc1ccc2c(c1)O[C@@H](CN(C)C(=O)Cc1ccccn1)[C@H](C)CN([C@@H](C)CO)S2(=O)=O,inactive
15,O=C(O)[C@H]1CCCC[C@@H]1C(=O)N1CCOCC1,inactive
16,C[C@@H]1CN([C@@H](C)CO)C(=O)c2cc(NC(=O)Nc3cccc4ccccc34)ccc2O[C@@H]1CN(C)Cc1ccc(Oc2ccccc2)cc1,active
17,Cc1cccc(NC(=O)Nc2ccc3c(c2)C(=O)N(C)[C@@H]2CC[C@H](CC(=O)NCc4ccccc4Cl)O[C@H]2CO3)c1,inactive
18,COC(=O)C1(C)CCCC2(C)c3ccc(C(C)C)cc3C(=O)CC12 (stereo not drawn),inactive
19,O=c1[nH]c(=O)n([C@H]2C[C@H](O)[C@@H](CO)O2)cc1C(F)(F)F,active
20,CC(C)NC(=O)N(C)C[C@@H]1Oc2ccc(NC(=O)Nc3ccc4c(c3)OCO4)cc2C(=O)N([C@H](C)CO)C[C@H]1C,inactive
21,COc1ccc(NC(=O)Nc2ccc3c(c2)C(=O)N([C@H](C)CO)C[C@H](C)[C@H](CN(C)C(=O)Nc2ccccc2)OCCCC[C@@H](C)O3)cc1,inactive

row,SMILES,cytotoxicity call
1,O=C(C[C@@H]1C[C@@H]2c3cc(NC(=O)Nc4ccc(C(F)(F)F)cc4)ccc3O[C@@H]2[C@H](CO)O1)NCCc1ccccc1,inactive
2,C[C@H]1CCCCO[C@H](CN(C)C(=O)Nc2ccc(C(F)(F)F)cc2)[C@@H](C)CN([C@@H](C)CO)C(=O)c2cc(NC(=O)CCC(F)(F)F)ccc2O1,active
3,C[C@H](CO)N1C[C@H](C)[C@H](CN(C)C(=O)Nc2ccccc2)OCCCC[C@H](C)Oc2ccc(NC(=O)CCC(F)(F)F)cc2C1=O,inactive
4,O=c1[nH]c(=O)n(C2CC(O)C(CO)O2)cc1C(F)(F)F (stereo not drawn),inactive
5,CC(=O)[C@]1(O)Cc2c(O)c3c(c(O)c2[C@@H](O[C@@H]2C[C@@H](N)[C@H](O)[C@@H](C)O2)C1)C(=O)c1c(O)cccc1C3=O,active
6,C[C@@H]1CN([C@H](C)CO)C(=O)c2cccc(NC(=O)C3CCCCC3)c2O[C@@H]1CN(C)Cc1ccc(Oc2ccccc2)cc1,inactive
7,C[C@H]1CN([C@@H](C)CO)C(=O)c2cc(NC(=O)Nc3ccc(C(F)(F)F)cc3)ccc2O[C@@H]1CN(C)Cc1ccc(C(=O)Nc2ccccc2N)cc1,inactive
8,C=CCOC(=O)[C@@H]1[C@H]2C(=O)O[C@H](c3ccccc3)[C@H](c3ccccc3)N2[C@H](c2ccc(OCCOC(=O)NCCCCCC(=O)NO)cc2)[C@]12C(=O)Nc1ccc(I)cc12,inactive
9,C[C@@H]1CN([C@@H](C)CO)C(=O)c2cc(NC(=O)Nc3ccc4c(c3)OCO4)ccc2O[C@@H]1CN(C)Cc1ccc(-c2ccccc2)cc1,active
10,C[C@@H]1CN([C@@H](C)CO)C(=O)c2cc(NC(=O)c3ccncc3)ccc2O[C@@H]1CN(C)Cc1ccc(-c2ccccc2)cc1,inactive
11,O=C(C[C@@H]1C[C@H]2c3cc(NC(=O)C4CCOCC4)ccc3O[C@H]2[C@@H](CO)O1)NCc1ccc2c(c1)OCO2,inactive
12,COC(=O)[C@@H](N)c1cccc(Cl)c1,inactive
13,Cc1noc(C)c1NC(=O)Nc1cccc2c1O[C@H](CN(C)C(=O)NC(C)C)[C@@H](C)CN([C@@H](C)CO)C2=O,inactive
14,C[C@H]1CN([C@@H](C)CO)C(=O)c2cccc(NS(=O)(=O)c3ccc(Cl)cc3)c2O[C@@H]1CN(C)C(=O)Nc1cccc2ccccc12,inactive
15,COc1ccc(CN(C)C[C@H]2Oc3ccc(NC(=O)Nc4ccc(C(F)(F)F)cc4)cc3C(=O)N([C@@H](C)CO)C[C@H]2C)cc1,active
16,C[C@@H]1CN([C@H](C)CO)C(=O)Cc2cc(NS(=O)(=O)c3cn(C)cn3)ccc2O[C@@H]1CN(C)C(=O)NC1CCCCC1,inactive
17,Cc1ccc(S(=O)(=O)Nc2ccc3c(c2)C(=O)N([C@H](C)CO)C[C@@H](C)[C@H](CN(C)S(=O)(=O)c2ccc(Cl)cc2)OCCCC[C@@H](C)O3)cc1,active
18,COc1ccc(S(=O)(=O)N(C)C[C@@H]2Oc3ccc(NS(=O)(=O)c4ccc(F)cc4)cc3C(=O)N([C@@H](C)CO)C[C@H]2C)cc1,inactive
19,CC1(C)SC2C(NC(=O)C(N)c3ccccc3)C(=O)N2C1C(=O)[O-].[Na+] (stereo not drawn),inactive
20,COc1ccc(S(=O)(=O)N(C)C[C@@H]2OCCCC[C@@H](C)Oc3ccc(NC(=O)Nc4ccccc4)cc3C(=O)N([C@@H](C)CO)C[C@@H]2C)cc1,inactive
21,C[C@@H]1CCCCO[C@@H](CN(C)C(=O)Cc2ccccc2)[C@@H](C)CN([C@@H](C)CO)C(=O)c2cc(NC(=O)Nc3ccc4c(c3)OCO4)ccc2O1,inactive

row,SMILES,cytotoxicity call
1,C[C@@H]1CN([C@@H](C)CO)C(=O)c2cc(NS(=O)(=O)c3ccc(Cl)cc3)ccc2O[C@@H](C)CCCCO[C@@H]1CN(C)C(=O)Nc1ccc(C(F)(F)F)cc1,inactive
2,COc1ccc(S(=O)(=O)Nc2ccc3c(c2)[C@@H]2C[C@H](CC(=O)NCC4CC4)O[C@@H](CO)[C@@H]2O3)cc1,inactive
3,C[C@H]1CN([C@@H](C)CO)C(=O)c2cc(NS(=O)(=O)c3cn(C)cn3)ccc2O[C@@H]1CN(C)S(=O)(=O)c1ccc(Cl)cc1,inactive
4,COc1ccc(S(=O)(=O)Nc2ccc3c(c2)C(=O)N([C@@H](C)CO)C[C@@H](C)[C@H](CN(C)C(=O)Nc2c(C)noc2C)OCCCC[C@H](C)O3)cc1,inactive
5,C[C@@H]1CCCCO[C@@H](CN(C)Cc2ccncc2)[C@H](C)CN([C@@H](C)CO)C(=O)c2cc(NC(=O)CCCCCC(=O)Nc3ccccc3N)ccc2O1,inactive
6,Cc1noc(C)c1S(=O)(=O)N(C)C[C@H]1Oc2ccc(NC(=O)c3ccncc3)cc2CC(=O)N([C@H](C)CO)C[C@@H]1C,inactive
7,Cc1ccc(S[C@]2(C(=O)NC3CC3)CC(=O)N(C3Cc4ccccc4C3)[C@@H]2c2ccc(CO)cc2I)cc1,inactive
8,CC(CO)(CO)NS(=O)(=O)c1ccccc1,inactive
9,C[C@@H]1CCCCO[C@H](CN(C)S(=O)(=O)c2ccccc2)[C@H](C)CN([C@@H](C)CO)C(=O)c2cc(NC(=O)Nc3ccc(C(F)(F)F)cc3)ccc2O1,active
10,C[C@@H]1CN([C@H](C)CO)C(=O)c2cccc(NC(=O)Nc3ccc4c(c3)OCO4)c2O[C@H]1CN(C)Cc1ccc(C(F)(F)F)cc1,active
11,COc1ccc(NC(=O)Nc2ccc3c(c2)CC(=O)N([C@@H](C)CO)C[C@H](C)[C@@H](CN(C)CC2CCCCC2)O3)cc1,inactive
12,Cc1ccc(S(=O)(=O)N2C[C@H](O)COC[C@@H]3O[C@@H](CC(=O)N4CCc5ccccc5C4)CC[C@H]32)cc1,inactive
13,C[C@@H]1CN([C@H](C)CO)C(=O)c2cc(NS(=O)(=O)c3cn(C)cn3)ccc2O[C@@H]1CN(C)C(=O)Nc1ccc(F)cc1,inactive
14,CC(C)NC(=O)N(C)C[C@@H]1Oc2ccc(NC(=O)Cn3cnnn3)cc2C(=O)N([C@H](C)CO)C[C@@H]1C,inactive
15,C[C@H](CO)N1C[C@H](C)[C@@H](CN(C)Cc2ccc(C(F)(F)F)cc2)Oc2ccc(NC(=O)C3CCCCC3)cc2CC1=O,inactive
16,C[C@H]1CC/C=C\[C@H]2O[C@@]34C=CCN(c5ccc(Cl)cc5)C(=O)[C@H]3N(CCO)C(=O)[C@]4(C)[C@@H]2C(=O)O1,inactive
17,Cc1ccc(S(=O)(=O)N[C@@H]2CC[C@H](CC(=O)N3CCC(Cc4ccccc4)CC3)O[C@@H]2CO)cc1,inactive
18,Clc1ccc(COC(Cn2ccnc2)c2ccc(Cl)cc2Cl)cc1.O=[N+]([O-])O (stereo not drawn),active
19,C[C@@H]1CN([C@H](C)CO)C(=O)c2cc(NC(=O)Cc3ccccc3)ccc2O[C@@H](C)CCCCO[C@@H]1CN(C)Cc1ccc(Cl)c(Cl)c1,inactive
20,CCCCNc1ccc(C(=O)OCCN(C)C)cc1.Cl,active
21,Cc1cccc(CN2CCN(C(c3ccccc3)c3ccc(Cl)cc3)CC2)c1.Cl.Cl (stereo not drawn),inactive

# Reference: the antibiotic and cytotoxicity screens of Wong et al. (2023)
